PLK1 PBD block: inhibitors of human PLK1 polo-box domain binding. hit rate 2.8% among 360,000. Potency, µM, most hits filed as inhibitors. Plk1 PBD binding of FITC phosphopeptide, fluorescence polarization. P53350. AID 720504; note: series mostly up to about 57 µM; nearly all actives have a fitted effect of over 65% in size
PI5P4K alpha inh: PI5P4K alpha (human) kinase inhibition. PI5P4Kalpha enzyme, ADP-Glo luminescence, 60 min; active compounds read low. max response, %. hit rate 1.2% among 330,000. AID 652105; active = max response of -50% or lower; inconclusive = between -30% and -50%; inactive = -30% or higher; note: value at the top dose of about 77 µM
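ADP-Glo luminescence end-point read after a 60 min room-temperature kinase reaction of PI5P4Kalpha plus substrate, initiated with ATP at 5 microM final. Buffer: 0.038 M HEPES pH 7.4, EGTA, 0.1% CHAPS, 5% DMSO.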
WRN inhibitor: inhibitors of human WRN helicase; WRN helicase unwinding, fluorescent forked duplex, kinetic; Potency, µM (series often up to 114 µM), hits mostly inhibitors; AID 651768; Q14191; hit rate 0.46% among 360,000; note: nearly all actives have a fitted effect of over 55% in size
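Kinetic red-fluorescence monitoring (525/598 nm) tracks WRN helicase activity after 100 nM fluorophore-quencher forked duplex and 2 mM ATP are added to 20 nM enzyme pretreated 15 min at room temperature with compound.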
USP2a block: USP2a (human) protease inhibition; O75604; USP2 core, Ub-CHOP2 coupled fluorogenic reporter, 485/531; Potency, µM (titrated, usually from 38.3 µM), most hits filed as inhibitors; hit rate 0.01% among 330,000
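USP2 core (10nM final) preincubated 30min RT with compound in 20mM Tris-HCl pH 8.0, 2mM CaCl2, 2mM beta-mercaptoethanol, 0.05% CHAPS; 25nM Ub-CHOP2 plus 25nM reporter substrate added, fluorescence (Ex485/Em531) read after 60min.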
USP1-UAF1 inh: inhibitors of human USP1/UAF1 deubiquitinase | recombinant USP1/UAF1, Ub-Rhodamine cleavage fluorescence | Potency, µM (series often up to 57.1 µM), most hits filed as inhibitors | hit rate 0.23% among 390,000; note: nearly all actives have a fitted effect of over 60% in size
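USP1/UAF1 complex (1 nM) preincubated 15 min at room temperature with compound, then Ub-Rho substrate (150 nM final) added. Kinetic fluorescence at 480/540 nm over 6 reads at 60 s intervals; 50 mM HEPES pH 7.8, 0.5 mM EDTA, 0.1 mg/ml BSA, 1 mM TCEP, 0.01% Tween-20.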
Numbers stand for hits; . = inactive; ? = inconclusive; / = not tested or not shown; [ ] = another dose, or the depositor's remark. In the library only some 3.3% were active in any assay of this set; here they are far more common. Unless noted, calls come from the whole dose curve; as a rule, active = well fitted curve in the direction sought with a large enough effect; inconclusive = small, poorly fitted or top-dose-only effect, or another doubt; inactive = no such curve, though single readings can be large; an effect the other way counts as inactive or inconclusive.

SMILES | PLK1 PBD block | PI5P4K alpha inh | WRN inhibitor | USP2a block | USP1-UAF1 inh
O=S(=O)(c1ccc2c(c1)OCCO2)N1CCC(n2nnc3cc(F)ccc32)CC1 | 21.2µM | . | . | . | .
COC(=O)CS(=O)(=O)c1nnc([C@H](Cc2ccccc2)NC(=O)OC(C)(C)C)o1 | 11µM | . | ? | . | .
Cc1cccc(OCc2ccc(-c3nc(C#N)c(NCCN(C)C)o3)o2)c1 | / | / | / | / | .
O=C(Nc1ccc(Cl)cc1)Nc1ccccc1Sc1ncc([N+](=O)[O-])s1 | 8.4µM | ? | . | . | ?
CCN1CCN(C(c2ccc(F)cc2)c2sc3nc(-c4ccco4)nn3c2O)CC1 (stereo not given) | / | / | / | / | .
Nc1nnnn1/N=C/c1cc(Cl)cc(Cl)c1O | 11.9µM | . | . | . | ?
COc1ccc(S(=O)(=O)c2c(O)c3ccc(C(=O)NCc4ccccc4)cc3[nH]c2=O)cc1 | / | / | / | / | .
COc1ccc(NS(=O)(=O)c2cc(NC(=O)c3cnccn3)ccc2N2CCCC2)cc1 | 21.2µM | . | . | . | .
Cc1ccc(S(=O)(=O)N2[C@@H](c3ccc(C(C)(C)C)cc3)C(C(=O)O)=CC[C@H]2c2ccc(Cl)c(Cl)c2)cc1 | 26.7µM | . | . | ? | .
O=C(Nc1ccc2nc3n(c(=O)c2c1)CCCCC3)c1c(F)ccc([N+](=O)[O-])c1F | 23.8µM | . | .[11.6 µM] | . | .
Cc1ccc(SCc2[nH]nc3c2C(c2ccco2)C(C#N)=C(N)O3)cc1 (stereo not given) | 9.5µM | / | . | . | .
Nc1ccc(N2CCCC2)c(S(=O)(=O)Nc2cccc(C(F)(F)F)c2)c1 | 4.74µM | ? | ? | . | .
COc1ccc(-n2c(-c3ccc(Cl)cc3Cl)n[nH]c2=S)c(OC)c1 | 24µM | -64 | 79µM | . | .
CC1(C)C=C2C(=NN(c3ccccc3)C(N)=C2C#N)CO1 | ? | . | . | . | 4.5µM
Cc1ccc(N2C(=O)C3C(C2=O)C(C(=O)c2ccc(Cl)cc2)N2CCCC32)cc1 (stereo not given) | . | . | . | . | .
COCCNC(=O)CCn1nc(-c2ccc(C)cc2)c2ccccc2c1=O | . | . | . | . | .
Cc1c(C)c2ccc(OCC(=O)N3CCN(C(=O)C4COc5ccccc5O4)CC3)cc2oc1=O (stereo not given) | . | . | . | . | .
NS(=O)(=O)c1ccc(NC(=O)CN2CCN(S(=O)(=O)c3ccc(F)cc3)CC2)cc1 | 4.7µM | ? | . | . | .
COc1ccccc1/C=C/c1nc(C#N)c(NCc2ccccc2)o1 | / | / | / | / | .
CCOC(=O)c1ccc(NC(=O)C2CCN(C(=O)N3CC(C)Oc4ccc(C)cc43)CC2)cc1 (stereo not given) | / | / | / | / | .
COC(=O)c1ccccc1NC(=O)c1noc2c1CSc1ccccc1-2 | / | / | / | / | .
CC(=O)Nc1c(C)nn(-c2ccccc2)c1N1CCC(C(=O)Nc2cccc(C(F)(F)F)c2)CC1 | / | / | / | / | .
Cn1c(=O)c(C#N)c(-c2ccc(F)cc2)c2cc(C(=O)c3cc(Cl)cc(Cl)c3O)cnc21 | 26.7µM | ? | .[11.6 µM] | . | .
O=C(CSc1ncn[nH]1)c1ccccc1 | 23.8µM | / | . | . | .
CN(CC(=O)Nc1ccccc1C(F)(F)F)Cc1c(O)ccc2ccccc12 | 12µM | . | . | . | .
SMILES | PLK1 PBD block | PI5P4K alpha inh | WRN inhibitor | USP2a block | USP1-UAF1 inh
COc1ccc(-c2noc(CSc3nc4ccccc4[nH]3)n2)cc1 | / | / | / | / | .
O=C(O)/C=C\C(=O)Nc1cc(O)ccc1[N+](=O)[O-] | ? | -74.7 | . | . | .
Cc1ccc(NC(=O)CN2C(=O)S/C(=C\c3ccc(OCC(=O)O)c(Br)c3)C2=O)cc1 | ? | ? | ? | . | .
CC(=O)N1CCn2c3c(c(=O)c4cc(C)ccc42)CCC31 (stereo not given) | . | . | . | . | 32µM
CC1CN(C(=O)N2CCC(C(=O)N3CCN(c4ccccc4)CC3)CC2)c2cc(Cl)ccc2O1 (stereo not given) | / | / | / | / | .
Cc1ccc(-c2nn(-c3ccc(F)cc3F)c3c2cnc2c(F)cccc23)cc1 | / | / | / | / | .
COc1ccc(C(=O)NNC(=O)C2CCCO2)cc1 (stereo not given) | 27µM | . | . | . | .
CCCCCSc1nc2c(cnn2-c2ccc(F)cc2)c(=O)[nH]1 | 26.7µM | . | . | . | .
COC(=O)c1sc(NC(=O)c2ccco2)c(C#N)c1C | 24µM | . | . | . | .
Cc1ccc(-n2nc(C)c3c2C(Br)C(C)(C)CC3=O)nc1 (stereo not given) | . | . | . | / | .
CCc1ccc(NC(=O)CC2C(=O)N(c3cccc(C)c3)C(=O)N2Cc2cccc(OC)c2)cc1 (stereo not given) | / | / | / | / | .
COc1ccc(/C=C2\SC(=S)N(C(Cc3ccccc3)C(=O)O)C2=O)cc1 (stereo not given) | 27µM | . | ? | . | .
O=C(O)C(c1ccccc1)N1C(=O)/C(=C\c2ccc(O)c(O)c2)SC1=S (stereo not given) | . | ? | 31.6µM | . | ?
COC(=O)C1=C(C)Nc2[nH]c(=S)[nH]c(=O)c2C1c1ccc(O)cc1 (stereo not given) | . | . | . | . | .
O=C(CN1C(=O)c2ccccc2S1(=O)=O)Nc1ccc(S(=O)(=O)N2CCCCC2)cc1 | 23.8µM | . | . | / | .
COc1cc(C(=S)N2CCOCC2)cc(OC)c1OS(=O)(=O)c1ccc(Cl)cc1 | 13µM | . | . | . | .
FC(F)Oc1ccc(NC(=S)Nn2cnnc2)cc1 | 6.7µM | . | . | . | .
O=C(CSc1nc2c(cnn2-c2ccccc2)c(=O)[nH]1)N1CCOCC1 | 13.4µM | / | . | . | .
N#C/C(=C\c1cc(Cl)c(OCc2ccc(Cl)cc2)c(Cl)c1)C(N)=O | / | / | / | . | /
O=Cc1ccc(-c2cccs2)s1 | . | . | . | / | .
Cc1c(Cc2ccccc2)sc(NC(=O)c2ccco2)c1C(N)=O | . | / | . | . | .
Cc1nn(C)c(C)c1S(=O)(=O)N1CCC(C(=O)NC2CCCc3ccccc32)CC1 (stereo not given) | 27µM | . | . | . | ?
Cc1ccc(S(=O)(=O)c2nc(S(=O)(=O)CCO)sc2N2CCOCC2)cc1 | 29.9µM | . | . | . | .
Cc1cccc(-c2nc3c4ccccc4nc(N4CCN(c5ccccc5F)CC4)n3n2)c1 | / | / | / | / | .
Cc1ccccc1-c1noc(-c2ccc(NCc3ccco3)c([N+](=O)[O-])c2)n1 | / | / | / | / | .
SMILES | PLK1 PBD block | PI5P4K alpha inh | WRN inhibitor | USP2a block | USP1-UAF1 inh
O=C(c1cccc(C(=O)N2CCN(c3ncccn3)CC2)c1)N1CCN(c2ncccn2)CC1 | . | . | . | . | .
CCOc1cc2sc(N3CCC(C(=O)Nc4ccccc4Cl)CC3)nc2cc1Br | / | / | / | / | .
COc1ccccc1C1Nc2c(sc3nc(C)cc(C)c23)C(=O)N1c1ccccc1 (stereo not given) | / | / | / | / | .
COc1cccc(/C=C/C(=O)c2c(O)cc(C)oc2=O)c1O | . | . | . | . | .
Cc1cccc(C(c2sc3nc(-c4ccco4)nn3c2O)N2CCN(Cc3ccccc3)CC2)c1 (stereo not given) | / | / | / | / | .
COc1cccc(N2CC(NC(=O)CCCc3ccccc3)CC2=O)c1 (stereo not given) | / | / | / | / | .
O=C(NNc1cc(Br)c(O)c(Br)c1)c1ccccc1 | . | -91 | . | . | .
CCOc1ccc(NC(=S)NS(=O)(=O)c2cc(Br)ccc2OCC)cc1 | 12µM | . | . | / | .
Cc1ccc(C)n1-c1ccc(C(=O)NN)cc1 | 2.99µM | ? | . | . | .
